# Rows were chosen to be rich in hits. Some 2.8% of all compounds tested hit in one or more screens of this group.
# EWS-Fli block – inhibitors of EWS/Fli oncoprotein transcriptional activity | A673 NR0B1-luciferase reporter, viability-normalised | AID 651661 | inhibition, % at 12.6 µM | 350,000 tested, 0.67% active;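 active means mean inhibition of at least 50% after viability correction, with every replicate also passing that limit; inconclusive means mean reaches 50% but only one of two replicates passes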;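 further: firefly luciferase signal divided by Alamar Blue viability fluorescence both relative to DMSO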
# TWEAK-Fn14 inh – blocks TWEAK-Fn14 interaction in a reporter cell assay; 360,000 tested, 2% active; inhibition, % at 10 µM; AID 1159606; TWEAK-stimulated Fn14 reporter cells, luciferase luminescence, 8 h; in the data active means inhibition above about 50%
# PAX8 reporter – PAX8 transcriptional activity inhibition; RMG-I TPO-luciferase reporter, SteadyGlo, 24 h; inhibition, % at 12.6 µM; 360,000 tested, 1.2% active; AID 652154;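 active means mean replicate inhibition at least 60% with every replicate also reaching 60%; inconclusive means only one of the two criteria is met; inactive means mean below 60% and not all replicates reaching 60%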;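 further: luciferase light reporting Pax8 driven TPO promoter activity; plate controls were median of neutral control wells for no effect and mitoxantrone controls for full effect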
# TROY NFkB inh – blocks TROY-dependent signaling in reporter cells | 360,000 tested, 0.98% active | inhibition, % at 10 µM | Q293 LMP1-TROYcd NF-kB luciferase reporter, 4 h;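 active means compounds whose plate-normalised and pattern-corrected inhibition of the luciferase reporter signal at the single screening dose is 50% or more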
# LGR2 inh – inhibitors of bursicon-induced Drosophila LGR2 receptor cAMP signaling; HEK293 LGR2, CRE-luciferase, bursicon-stimulated, 4 h; inhibition, % at 9.99 µM; 380,000 tested, 0.35% active;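 active means drop in luminescence signal, shown as inhibition above about 50% in the replicate tests, limit read from the data, passing the limit was not always enough; inconclusive means probably only some replicates passing the limit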;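 further: agonist challenge used bursicon conditioned medium at about half maximal strength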
# Starred values were filed as active, the others as inactive; ? = inconclusive; . = no result given.
SMILES,EWS-Fli block,TWEAK-Fn14 inh,PAX8 reporter,TROY NFkB inh,LGR2 inh
C[C@@H]1CN([C@H](C)CO)C(=O)CCCn2nncc2CO[C@H]1CN(C)C(=O)Nc1ccnc(N2CCOCC2)c1,-4,5,-6,-9,9
C[C@@H](NC(=O)[C@H]1N[C@H]2c3ccc(-c4cccnc4)c(=O)n3C[C@H]2[C@@H]1CO)c1ccccc1,-5,.,.,.,7
CC(C)C/C=C1\CCc2c([nH]c3ccccc23)C1=O,-60,-19,-105,-50,-93
C[C@H](CO)N1C[C@H](C)[C@H](CN(C)CC2CCCCC2)Oc2ccc(NS(=O)(=O)c3ccccc3)cc2CC1=O,1,.,-7,.,0
CC(=O)N(C)C[C@@H]1Oc2ncc(C#Cc3cccnc3)cc2C(=O)N([C@@H](C)CO)C[C@@H]1C,4,.,.,.,11
CO[C@H]1CN(C)C(=O)c2cc(NC(C)=O)ccc2OC[C@H](C)N(Cc2ccc(F)cc2)C[C@H]1C,-2,.,.,.,6
C[C@@H]1CN([C@@H](C)CO)C(=O)c2cc(NS(=O)(=O)c3cccs3)ccc2O[C@@H](C)CCCCO[C@H]1CN(C)Cc1ccc(C(=O)O)cc1,-5,.,0,.,3
Cc1ccc(N(C)S(=O)(=O)c2cccc(C(=O)Nc3nc4ccccc4[nH]3)c2)cc1,.,54*,.,32,8
C[C@@H]1CN([C@H](C)CO)C(=O)c2cc(NC(=O)Nc3ccc(C(F)(F)F)cc3)ccc2O[C@H]1CN(C)S(=O)(=O)c1ccccc1,5,55*,26,29,1
Cc1ccccc1-c1ccc(C2[C@@H]3CN(S(=O)(=O)c4cn(C)cn4)C[C@H]2N3)cc1 (stereo not given in full),0,.,9,.,4
O=c1c2cc([N+](=O)[O-])ccc2sn1-c1ccccc1,-29,-33,-30,-95,-3
COc1ccccc1Nc1cc2cc(Br)ccc2c(=O)[nH]1,21,17,18,8,9
Cc1cc(C)c2oc(-c3cccc(N)c3)nc2c1,-78,-13,-118,-79,.
COc1ccc(-c2nc3ccccc3n2Cc2ccc(C)cc2)cc1,.,-8,.,0,-3
O=C(Nc1ccc(Cl)cc1)Nc1cccc(C(=O)O)c1,82*,11,86*,-56,92*
O=C(Nc1cc(Sc2nc3ccccc3s2)cc([N+](=O)[O-])c1)c1ccccc1,.,63*,15,30,12
C[C@H](CO)N1C[C@H](C)[C@H](CN(C)Cc2ccc(C(F)(F)F)cc2)OCCCC[C@H](C)Oc2ccc(NC(=O)CCCN(C)C)cc2C1=O,68*,.,28,.,18
Cc1ccc(C)c(NC(=S)NC(NC(=O)/C=C/c2ccccc2)C(Cl)(Cl)Cl)c1 (stereo not given),.,55*,68*,30,.
COC(=O)COc1ccc(/C=N/NC(=O)c2ccc(N(Cc3ccccc3)S(C)(=O)=O)cc2)cc1,36,0,62*,6,21
Cn1c(N=NC(=O)c2ccccc2)c(O)c2ccccc21,.,69*,-9,39,?
CC(=O)c1c(C)[nH]c(C(=O)CSc2ncnc3sc(-c4ccccc4)cc23)c1C,12,64*,10,24,.
O=C(CCN1C(=O)S/C(=C\c2ccccc2)C1=O)N1CCCCC1,-42,-15,-41,-44,-6
COc1ccc(Cc2c(C(C)(C)C)nc3ccc(Br)cn23)c(C)c1,-13,2,-5,93*,.
CC1CCCN(S(=O)(=O)c2ccc(C(=O)Nc3sc4c(c3C(N)=O)CCN(C)C4)cc2)C1 (stereo not given),56*,-4,19,-24,-2
CCc1ccc2cccc3c2c1N=CN3C,12,86*,2,19,-7
SMILES,EWS-Fli block,TWEAK-Fn14 inh,PAX8 reporter,TROY NFkB inh,LGR2 inh
C[C@@H]1CN([C@@H](C)CO)C(=O)c2cc(NC(=O)CCC(F)(F)F)ccc2O[C@@H]1CN(C)S(=O)(=O)c1cn(C)cn1,-1,.,.,.,-1
COc1ccc(C(CCNCc2ccccc2)c2ccc(F)cc2)cc1 (stereo not given),.,-11,-5,19,-1
C[C@H]1CCCCO[C@H](CN(C)C(=O)Nc2cccc3ccccc23)[C@@H](C)CN([C@@H](C)CO)C(=O)c2cc(NC(=O)NC3CCCCC3)ccc2O1,17,.,67*,.,-10
CC1=C(C(=O)OCc2ccc3c(c2)OCO3)C(c2ccccc2)NC(=O)N1 (stereo not given),.,87*,.,59*,33
Cc1ccc2c(c1)[C@H]1[C@H](CO2)[C@H](c2ccccc2)[C@]2(C)C(=O)Nc3cc(F)c(F)cc3C(=O)N12,59*,20,6,7,19
CCC(=O)Nc1cc(SCCO)cc([N+](=O)[O-])c1,.,8,.,6,.
CCOc1ccc(CNc2ccc(N3CCN(Cc4ccccc4)CC3)cc2)cc1,11,24,11,12,4

# High-throughput results from PubChem.
